Experiments:
Experiment in all cases: DAPPL (digital affinity profiling via proximity ligation, sequencing); 10 mM Tris-HCl pH 7.5, 50 mM NaCl, 1 mM DTT, 4% glycerol, room temperature, 30 min; GST-TFs on glutathione beads, 16-mer random dsDNA library, 0.1% formaldehyde crosslink after washing; high values mean tight binding
Details in all cases: protein: recombinant; tags: N-terminal GST; dsDNA, one strand shown
GABPA = target: T1, GABPA (Homo sapiens, UniProt Q06546 1-454)
T1 sequence: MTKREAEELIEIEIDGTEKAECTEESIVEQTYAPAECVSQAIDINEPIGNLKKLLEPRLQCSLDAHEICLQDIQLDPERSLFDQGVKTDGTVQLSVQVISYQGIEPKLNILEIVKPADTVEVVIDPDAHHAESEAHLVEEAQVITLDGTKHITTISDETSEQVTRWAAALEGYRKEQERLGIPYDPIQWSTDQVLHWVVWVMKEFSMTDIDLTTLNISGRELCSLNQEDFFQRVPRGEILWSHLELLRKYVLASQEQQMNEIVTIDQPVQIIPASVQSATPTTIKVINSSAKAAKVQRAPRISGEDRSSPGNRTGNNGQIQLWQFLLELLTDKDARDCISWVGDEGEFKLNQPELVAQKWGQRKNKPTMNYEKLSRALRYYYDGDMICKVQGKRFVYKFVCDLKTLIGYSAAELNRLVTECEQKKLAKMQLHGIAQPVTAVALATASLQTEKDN
In short: (§1)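 Sequencing on an Illumina NextSeq500 followed washing, crosslinking with 0.1% formaldehyde, proximity ligation (BsaI/T4 ligase, 1 h, 37 °C) and PCR amplification of pools that had been incubated for 30 min at room temperature with 200 nmole of a random double-stranded 16-mer DNA library in Tris/NaCl/DTT/glycerol buffer. Each pool held DNA-barcoded human transcription factors, expressed in yeast as GST fusions and captured on glutathione beads, plus a tag-only sample. Binding signal is a hexamer's read frequency for a factor divided by its frequency in the tag-only sample.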

EHF = target: T2, EHF (Homo sapiens, UniProt Q9NZC4 1-300)
T2 sequence: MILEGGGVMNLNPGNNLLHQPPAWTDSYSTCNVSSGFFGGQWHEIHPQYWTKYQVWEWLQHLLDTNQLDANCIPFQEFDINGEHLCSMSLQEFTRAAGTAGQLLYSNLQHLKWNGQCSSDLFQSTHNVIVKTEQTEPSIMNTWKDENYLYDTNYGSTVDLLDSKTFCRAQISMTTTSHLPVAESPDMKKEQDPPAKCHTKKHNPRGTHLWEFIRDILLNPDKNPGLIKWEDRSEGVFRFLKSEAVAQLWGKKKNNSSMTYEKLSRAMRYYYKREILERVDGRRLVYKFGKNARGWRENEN
In short: as §1

ELK3 = target: T3, ELK3 (Homo sapiens, UniProt P41970 1-407)
T3 sequence: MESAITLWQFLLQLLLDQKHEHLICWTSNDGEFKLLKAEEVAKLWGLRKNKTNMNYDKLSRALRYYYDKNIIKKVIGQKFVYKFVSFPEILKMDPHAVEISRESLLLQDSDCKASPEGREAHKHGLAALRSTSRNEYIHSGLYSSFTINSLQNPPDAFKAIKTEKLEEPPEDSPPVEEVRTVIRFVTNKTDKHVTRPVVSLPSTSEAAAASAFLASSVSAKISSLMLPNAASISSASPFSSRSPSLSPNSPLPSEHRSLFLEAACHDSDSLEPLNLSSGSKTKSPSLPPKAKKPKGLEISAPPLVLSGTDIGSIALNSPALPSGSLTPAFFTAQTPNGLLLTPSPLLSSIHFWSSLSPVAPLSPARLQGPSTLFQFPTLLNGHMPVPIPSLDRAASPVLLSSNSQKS
In short: as §1

ELF4 = ELF4 (Homo sapiens, UniProt Q99607 1-663)
Sequence of ELF4 (Q99607 whole entry): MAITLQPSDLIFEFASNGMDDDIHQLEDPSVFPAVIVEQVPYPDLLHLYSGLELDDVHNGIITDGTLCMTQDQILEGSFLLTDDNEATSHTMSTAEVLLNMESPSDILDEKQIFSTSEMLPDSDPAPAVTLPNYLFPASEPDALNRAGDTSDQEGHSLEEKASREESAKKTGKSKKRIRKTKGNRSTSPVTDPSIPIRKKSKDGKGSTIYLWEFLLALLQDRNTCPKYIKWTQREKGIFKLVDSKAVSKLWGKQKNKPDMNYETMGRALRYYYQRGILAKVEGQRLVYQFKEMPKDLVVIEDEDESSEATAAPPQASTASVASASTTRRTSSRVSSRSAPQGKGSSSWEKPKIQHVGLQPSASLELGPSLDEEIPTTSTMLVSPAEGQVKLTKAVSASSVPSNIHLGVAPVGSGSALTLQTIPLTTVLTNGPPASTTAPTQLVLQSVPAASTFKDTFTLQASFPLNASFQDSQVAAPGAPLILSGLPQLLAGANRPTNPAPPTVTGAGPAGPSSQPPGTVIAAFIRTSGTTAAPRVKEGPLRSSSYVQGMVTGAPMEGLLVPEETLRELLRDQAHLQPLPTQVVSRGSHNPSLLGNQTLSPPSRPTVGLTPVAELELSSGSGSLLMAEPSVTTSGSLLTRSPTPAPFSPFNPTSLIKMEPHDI
In short: as §1

ETV7 = target: T4, ETV7 (Homo sapiens, UniProt Q9Y603 1-341)
T4 sequence: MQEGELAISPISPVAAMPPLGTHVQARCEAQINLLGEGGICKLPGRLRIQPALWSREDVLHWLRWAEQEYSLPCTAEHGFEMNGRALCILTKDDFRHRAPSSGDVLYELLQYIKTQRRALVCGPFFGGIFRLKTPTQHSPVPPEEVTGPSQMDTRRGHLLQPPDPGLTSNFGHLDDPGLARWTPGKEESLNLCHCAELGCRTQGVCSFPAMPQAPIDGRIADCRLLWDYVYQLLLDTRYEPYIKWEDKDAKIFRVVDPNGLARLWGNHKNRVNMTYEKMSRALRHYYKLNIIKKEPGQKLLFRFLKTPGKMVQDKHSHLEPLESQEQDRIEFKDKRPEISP
In short: as §1

ELK1 = target: T5, ELK1 (Homo sapiens, UniProt P19419 1-428)
T5 sequence: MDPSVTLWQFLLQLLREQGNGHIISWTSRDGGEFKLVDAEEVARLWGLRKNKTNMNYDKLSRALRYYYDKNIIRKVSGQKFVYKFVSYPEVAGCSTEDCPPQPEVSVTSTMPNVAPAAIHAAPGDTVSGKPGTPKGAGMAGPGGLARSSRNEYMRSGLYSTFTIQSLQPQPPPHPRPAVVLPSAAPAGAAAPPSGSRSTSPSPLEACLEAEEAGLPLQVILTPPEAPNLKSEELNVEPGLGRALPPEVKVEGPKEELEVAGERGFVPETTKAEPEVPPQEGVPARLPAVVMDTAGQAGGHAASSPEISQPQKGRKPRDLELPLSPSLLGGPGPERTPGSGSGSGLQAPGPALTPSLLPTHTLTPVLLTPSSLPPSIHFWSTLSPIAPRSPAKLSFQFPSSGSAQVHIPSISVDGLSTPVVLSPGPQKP
In short: as §1

ERG = target: T6, ERG (Homo sapiens, UniProt P11308 1-479)
T6 sequence: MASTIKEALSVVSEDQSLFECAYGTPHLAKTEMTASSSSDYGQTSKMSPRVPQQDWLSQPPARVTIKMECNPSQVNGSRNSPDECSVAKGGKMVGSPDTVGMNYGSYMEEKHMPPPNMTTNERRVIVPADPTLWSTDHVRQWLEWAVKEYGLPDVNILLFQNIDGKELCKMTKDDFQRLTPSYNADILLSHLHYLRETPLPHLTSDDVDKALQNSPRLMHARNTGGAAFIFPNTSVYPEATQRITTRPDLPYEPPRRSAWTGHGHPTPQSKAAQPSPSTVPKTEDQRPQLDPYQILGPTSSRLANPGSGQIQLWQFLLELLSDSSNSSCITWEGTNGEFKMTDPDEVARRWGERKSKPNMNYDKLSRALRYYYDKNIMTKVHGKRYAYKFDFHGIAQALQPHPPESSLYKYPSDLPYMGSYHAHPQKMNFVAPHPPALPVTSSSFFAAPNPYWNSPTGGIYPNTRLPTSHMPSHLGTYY
In short: as §1

SPIB = SPIB (Homo sapiens, UniProt Q01892 1-262)
Sequence of SPIB (Q01892 whole entry): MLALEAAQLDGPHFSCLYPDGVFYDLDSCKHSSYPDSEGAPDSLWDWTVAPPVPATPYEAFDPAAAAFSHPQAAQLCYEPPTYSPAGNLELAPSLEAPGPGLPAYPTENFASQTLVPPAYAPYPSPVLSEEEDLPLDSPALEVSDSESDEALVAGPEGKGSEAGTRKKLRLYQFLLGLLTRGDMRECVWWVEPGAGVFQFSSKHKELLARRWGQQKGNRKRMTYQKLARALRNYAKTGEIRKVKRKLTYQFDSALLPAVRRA
In short: as §1

FEV = target: T7, FEV (Homo sapiens, UniProt Q99581 1-238)
T7 sequence: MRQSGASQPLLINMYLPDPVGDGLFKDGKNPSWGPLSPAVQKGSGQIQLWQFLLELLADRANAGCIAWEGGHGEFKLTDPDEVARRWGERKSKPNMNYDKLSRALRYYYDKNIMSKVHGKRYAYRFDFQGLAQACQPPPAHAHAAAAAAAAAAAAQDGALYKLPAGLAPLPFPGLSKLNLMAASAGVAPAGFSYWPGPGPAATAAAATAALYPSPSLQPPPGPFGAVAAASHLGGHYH
In short: as §1

ELK4 = target: T8, ELK4 (Homo sapiens, UniProt P28324-2 1-405)
T8 sequence: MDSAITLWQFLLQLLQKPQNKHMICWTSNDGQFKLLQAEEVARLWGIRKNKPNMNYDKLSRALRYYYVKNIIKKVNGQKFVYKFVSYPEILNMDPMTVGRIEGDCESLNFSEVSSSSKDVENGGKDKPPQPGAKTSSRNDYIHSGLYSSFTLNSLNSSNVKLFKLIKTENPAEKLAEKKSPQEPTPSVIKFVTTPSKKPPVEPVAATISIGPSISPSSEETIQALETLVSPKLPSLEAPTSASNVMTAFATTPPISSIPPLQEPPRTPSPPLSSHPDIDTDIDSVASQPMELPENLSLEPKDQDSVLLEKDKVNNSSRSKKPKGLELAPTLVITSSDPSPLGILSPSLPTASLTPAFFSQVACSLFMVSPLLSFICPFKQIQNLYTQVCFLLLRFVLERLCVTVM
In short: as §1

ETV2 = target: T9, ETV2 (Homo sapiens, UniProt O00321 1-342)
T9 sequence: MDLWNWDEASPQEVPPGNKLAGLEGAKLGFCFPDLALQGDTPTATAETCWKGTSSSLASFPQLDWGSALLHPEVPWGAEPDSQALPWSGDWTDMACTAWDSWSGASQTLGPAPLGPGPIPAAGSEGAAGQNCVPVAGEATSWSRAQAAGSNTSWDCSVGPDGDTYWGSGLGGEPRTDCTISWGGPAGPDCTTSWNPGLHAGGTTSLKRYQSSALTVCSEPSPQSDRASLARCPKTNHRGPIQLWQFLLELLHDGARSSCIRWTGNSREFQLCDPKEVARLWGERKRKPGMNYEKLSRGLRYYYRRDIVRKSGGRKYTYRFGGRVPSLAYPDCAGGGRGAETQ
In short: as §1

ETV3L = target: T10, ETV3L (Homo sapiens, UniProt Q6ZN32 1-361)
T10 sequence: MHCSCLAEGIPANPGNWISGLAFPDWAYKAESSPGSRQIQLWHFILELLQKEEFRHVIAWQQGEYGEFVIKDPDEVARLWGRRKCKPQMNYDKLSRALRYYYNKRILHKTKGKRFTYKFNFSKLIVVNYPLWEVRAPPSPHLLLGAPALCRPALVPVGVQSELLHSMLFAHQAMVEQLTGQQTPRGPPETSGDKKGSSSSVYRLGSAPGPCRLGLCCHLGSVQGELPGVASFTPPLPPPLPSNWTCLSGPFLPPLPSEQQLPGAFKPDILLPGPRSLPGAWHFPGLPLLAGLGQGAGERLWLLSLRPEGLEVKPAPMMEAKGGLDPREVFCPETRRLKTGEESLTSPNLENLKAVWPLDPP
In short: as §1

ETV3 = target: T11, ETV3 (Homo sapiens, UniProt P41162-2 1-143)
T11 sequence: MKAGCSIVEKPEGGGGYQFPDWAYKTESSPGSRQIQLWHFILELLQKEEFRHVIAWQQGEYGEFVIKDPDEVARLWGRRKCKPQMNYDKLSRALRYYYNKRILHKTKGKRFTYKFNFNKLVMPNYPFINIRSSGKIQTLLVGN
In short: as §1

ETV6 = ETV6 (Homo sapiens, UniProt P41212 1-452)
Sequence of ETV6 (P41212 whole entry): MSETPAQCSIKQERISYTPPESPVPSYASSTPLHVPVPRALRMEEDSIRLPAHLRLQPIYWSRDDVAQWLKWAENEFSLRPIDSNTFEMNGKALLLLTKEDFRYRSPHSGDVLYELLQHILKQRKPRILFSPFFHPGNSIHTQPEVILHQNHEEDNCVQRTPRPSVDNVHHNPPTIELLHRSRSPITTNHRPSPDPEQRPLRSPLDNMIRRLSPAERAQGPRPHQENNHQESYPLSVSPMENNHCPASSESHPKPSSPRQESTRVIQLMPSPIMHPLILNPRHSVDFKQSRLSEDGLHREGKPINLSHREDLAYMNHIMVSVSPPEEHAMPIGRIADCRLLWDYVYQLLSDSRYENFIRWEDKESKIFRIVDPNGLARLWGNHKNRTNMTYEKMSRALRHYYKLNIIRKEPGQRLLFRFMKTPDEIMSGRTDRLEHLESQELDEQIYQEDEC
In short: as §1

Row | Sequence | binding signal (GABPA) | binding signal (EHF) | binding signal (ELK3) | binding signal (ELF4) | binding signal (ETV7) | binding signal (ELK1) | binding signal (ERG) | binding signal (SPIB) | binding signal (FEV) | binding signal (ELK4) | binding signal (ETV2) | binding signal (ETV3L) | binding signal (ETV3) | binding signal (ETV6)
1 | GCATAC | 1.01 fold enrichment (6-mer frequency, TF over GST control) | 1.01 fold enrichment (6-mer frequency, TF over GST control) | 1.05 fold enrichment (6-mer frequency, TF over GST control) | 1.01 fold enrichment (6-mer frequency, TF over GST control) | 1 fold enrichment (6-mer frequency, TF over GST control) | – | – | – | – | – | – | – | – | –
2 | CCGGCG | – | 1.03 fold enrichment (6-mer frequency, TF over GST control) | 1.02 fold enrichment (6-mer frequency, TF over GST control) | – | – | 1.09 fold enrichment (6-mer frequency, TF over GST control) | 1.09 fold enrichment (6-mer frequency, TF over GST control) | 1.15 fold enrichment (6-mer frequency, TF over GST control) | 1.25 fold enrichment (6-mer frequency, TF over GST control) | 1.14 fold enrichment (6-mer frequency, TF over GST control) | 1.04 fold enrichment (6-mer frequency, TF over GST control) | 1.07 fold enrichment (6-mer frequency, TF over GST control) | 1.05 fold enrichment (6-mer frequency, TF over GST control) | 1.11 fold enrichment (6-mer frequency, TF over GST control)
